Bioassay records (PubChem)
HSF1 inhib – HSF1 inhibitors in luciferase reporter cells, primary screen, cell-based, NIH3T3, luminescence; 0.77% of 300,000 active; activity change, negative = inhibition, % at 7.5 µM (by protocol); AID 2098, 2009; NIH3T3-HGL HSE-luciferase, MG132-induced, luminescence 8 h; hits give low values;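 active means more than half of replicate wells show activity change below -50%, luminescence cut by over half; inconclusive means some wells, but at most half, below -50%; inactive means no replicate well below -50%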;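 further: luciferase reports HSF-1 transcriptional activity via heat shock element; 0% = median of DMSO wells and -100% = zero luminescence signal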
GAA850 FXN act – FXN promoter activators, primary screen, cell-based, luciferase luminescence, HEK293 lucGAA850; activation, % at 6 µM; HEK293 lucGAA850 FXN promoter luciferase reporter, 24 h; percent of 10 µM SAHA response; 0.56% of 360,000 active;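 active means activation above the average of all compounds screened plus 3 SD, cutoff fixed separately per campaign, cut at about 7.5% in these data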;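 further: 0% = DMSO wells and 100% = 10 µM SAHA wells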
SMARCA2 act – SMARCA2 (BRM) function activators, primary screen, cell-based, luminescence, high throughput; MG213 cells, MMTV-luciferase reporter, dexamethasone, overnight; activation, % at 9.1 µM; 1% of 370,000 active; AID 652017, 2013; in the data active means activation above about 7.8%;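 further: 0% = vehicle wells and 100% = reference activator wells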
AI-2 QS modul – Vibrio harveyi AI-2 quorum sensing modulators, primary screen, JMH597 strain, luminescence/OD600 ratio; Vibrio harveyi JMH597 AI-2 luminescence/OD600 ratio, 9 h; hits give low values; strain lacks LuxN and CqsS sensors; 0 = neutral-control median; activity change, % at 7.5 µM; 0.4% of 300,000 active; AID 2094, 2009; in the data active means activity change below about -75%, passing the limit was not always enough; inconclusive means no clear call, values can overlap the other calls;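 further: luminescence divided by OD600 gain over 9 h not by final OD600 alone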
PG9 Ab binder – binders of HIV-1 gp120 antibody PG9, primary screen, biochemical, TR-FRET | HIV-1 gp120 / PG9 antibody interaction | TR-FRET gp120-PG9 antibody binding | inhibition, % at 6.7 µM | 0.43% of 360,000 active | AID 624416, 2012; in the data active means inhibition above about 8.5%
HSP90 refold inh – HSP90 inhibitors, primary screen, cell lysate, luminescence. Rabbit reticulocyte lysate, luciferase refolding luminescence, 3 h. inhibition, % at 5.6 µM. 0.91% of 290,000 active;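 active means inhibition above the screen-wide mean plus 3 SD, computed separately per campaign, cut at about 16% in these data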;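 further: 0% = DMSO wells and 100% = 60 µM geldanamycin wells; inhibitors lower the luminescence because luciferase stays unfolded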
HSP90 inh confirm – HSP90 inhibitors, confirmation, cell lysate, luminescence; shares compounds with HSP90 refold inh; rabbit reticulocyte lysate, luciferase refolding luminescence, 3 h; inhibition, % at 5.9 µM; 64% of 2,300 active; AID 1846, 2009; in the data active means inhibition above about 18%;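 further: 0% = vehicle wells and 100% = reference inhibitor wells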
FLuc counter – firefly luciferase inhibitors, HSP90 counter-screen, confirmation, artefact control for HSP90 inhibitor project, biochemical, luminescence, triplicate | shares compounds with HSP90 refold inh | purified native firefly luciferase | inhibition, % at 5.9 µM | 48% of 2,300 active;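 active means inhibition above the mean inhibition of all tested sample wells plus 3 SD, cut at about 10% in these data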;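 further: 0% = DMSO with luciferase and 100% = wells lacking luciferase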
Target sequence (P08659 whole entry, looked up): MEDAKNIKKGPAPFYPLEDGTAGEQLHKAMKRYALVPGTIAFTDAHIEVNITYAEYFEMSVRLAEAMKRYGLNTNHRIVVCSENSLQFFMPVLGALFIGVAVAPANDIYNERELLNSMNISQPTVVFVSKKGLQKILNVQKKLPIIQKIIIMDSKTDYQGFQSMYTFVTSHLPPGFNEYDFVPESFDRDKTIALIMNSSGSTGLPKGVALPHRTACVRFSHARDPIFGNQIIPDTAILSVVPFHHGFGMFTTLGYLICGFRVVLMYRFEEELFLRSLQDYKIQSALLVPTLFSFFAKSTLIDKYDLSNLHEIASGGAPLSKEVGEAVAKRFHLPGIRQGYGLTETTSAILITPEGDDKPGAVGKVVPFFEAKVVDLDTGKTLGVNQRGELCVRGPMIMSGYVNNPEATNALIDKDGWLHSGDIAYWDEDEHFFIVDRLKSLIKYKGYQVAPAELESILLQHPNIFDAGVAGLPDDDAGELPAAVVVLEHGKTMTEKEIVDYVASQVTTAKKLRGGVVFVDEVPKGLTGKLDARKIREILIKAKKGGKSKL
GAA30 counter – GAA30 FXN promoter activators, confirmation, counter-screen for GAA850 frataxin promoter activator project, cell-based, luminescence, HEK293, lucGAA30, triplicate; HEK293 lucGAA30 FXN promoter luciferase, 24 h; DMSO = 0%, 5 µM ipriflavone = 100%; 66% of 1,900 active; activation, % at 6 µM; shares compounds with GAA850 FXN act;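 active means mean activation above the mean of solvent-only control wells plus 3 SD, cut at about 22% in these data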;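 further: counterscreen of GAA850 promoter hits where activity marks nonselective or luminescence artifacts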
GAA850 confirm – FXN GAA850 promoter activators in reporter cells, confirmation, cell-based, luminescence, HEK293 lucGAA850, triplicate; AID 588351, 2011; shares compounds with GAA850 FXN act; HEK293 lucGAA850 FXN promoter luciferase reporter, 24 h; 100% = activation by SAHA; 86% of 1,900 active; activation, % at 6 µM;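 active means mean activation above a set limit taken from the primary screen, cut at about 8% in these data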;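 further: 0% = DMSO wells and 100% = 10 µM SAHA wells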
Active calls of the source: *; ? = inconclusive; / = not tested or not shown. Hits are enriched below; roughly 3.4% of the tested compounds scored in any of these assays.

SMILES	HSF1 inhib	GAA850 FXN act	SMARCA2 act	AI-2 QS modul	PG9 Ab binder	HSP90 refold inh	HSP90 inh confirm	FLuc counter	GAA30 counter	GAA850 confirm
COC(=O)c1ccc(OCCOc2ccccc2C)cc1	5.1	3.3	0.0	11.0	0.1	-2.5	/	/	/	/
COc1ccccc1N1CCN(C(=O)c2ccc3c(c2)nc(C)n3-c2cc(OC)c(OC)c(OC)c2)CC1	/	/	-5.7	/	/	/	/	/	/	/
COCCn1c(C)cc(C(=O)Cn2nc(C(=O)O)c3ccccc3c2=O)c1C	-17.3	9.4*	3.9	0.4	2.0	67.5*	74.9*	0.8	98.4*	35.2*
CC(=O)N(C)C[C@@H]1OCc2ccccc2-c2c(n(C)c3ccccc23)C(=O)N([C@@H](C)CO)C[C@@H]1C	/	/	-2.7	/	0.9	/	/	/	/	/
CCNC(=O)Nc1ccc2c(c1)C(=O)N(C)[C@H]1CC[C@@H](CC(=O)OC)O[C@H]1CO2	/	/	-5.2	/	/	/	/	/	/	/
CN=c1scc(-c2ccc(F)cc2)n1/N=C/c1ccc(O)c(O)c1	/	9.3*	-4.2	/	-1.7	19.7*	42.4*	18.8*	34.1*	14.0*
NNC(=O)c1cccc(COc2ccc3c(c2)CCC3)c1	?	9.2*	4.8	26.6	-0.8	35.7*	65.9*	56.3*	124.9*	42.2*
CC(=O)N1CCCN(S(=O)(=O)c2ccc3c(c2)c(=O)n(C)c(=O)n3C)CC1	/	/	-2.6	/	/	/	/	/	/	/
Cc1ccccc1NC(=O)N1CCCC(c2nc(-c3ccc(C(C)C)cc3)no2)C1 (stereo not drawn)	-43.6	9.2*	-1.8	16.3	0.6	69.9*	3.5	-24.2	61.5*	28.0*
O=c1nc(N/N=C/c2c[nH]c3ccccc23)cn[nH]1	9.7	7.8*	4.8	14.6	-1.4	27.3*	30.4*	14.0*	103.1*	24.2*
Cc1nn(-c2ccccc2Cl)c(Cl)c1/C=N/Nc1cccc(C(=O)O)c1	-71.0*	7.8*	3.3	25.7	-2.5	32.8*	60.7*	77.2*	119.0*	40.5*
COc1ccc(-n2nnnc2S(=O)(=O)CC(=O)N2CCCCC2)cc1	/	-1.0	-6.1	/	-0.3	-0.8	/	/	/	/
COc1ccccc1NC(=O)c1coc(=O)c(Br)c1	-14.3	7.9*	6.6	1.2	-7.5	55.2*	83.3*	-7.3	128.7*	68.6*
CCOC(=O)[C@@]12CCCC=C1N(CCc1ccc(Cl)cc1)C(=O)[C@H]2CC(=O)NCC12CC3CC(CC(C3)C1)C2	/	/	-4.6	/	/	/	/	/	/	/
CCOC(=O)CN1C(=O)S/C(=C/C=C/c2ccc(N(C)C)cc2)C1=O	-7.5	8.0*	-1.9	22.3	-4.1	39.2*	-4.6	-25.4	77.6*	33.8*
COc1ccc(-c2csc(-c3ccc(C(=O)O)cc3)n2)cc1	13.2	9.8*	1.6	26.6	-0.8	19.3*	39.2*	0.2	84.7*	36.5*
